Dyrk1A ADPGlo: rat Dyrk1A kinase inhibitors, primary screen, biochemical, single point, plate reader. Dual specificity tyrosine-phosphorylation-regulated kinase 1A (Rattus norvegicus), Q63470. ADP-Glo luminescence, NFATc1 peptide. inhibition, % at 12.5 µM. 310,000 compounds, 0.43% hits. AID 504441, 2011
NSD2 HMT inh: NSD2 histone methyltransferase inhibitors, primary screen, biochemical, AlphaScreen, single concentration, set 2; Histone-lysine N-methyltransferase NSD2 (Homo sapiens), O96028; NSD2 peptide methylation, 120 min; inhibition, % at 12.5 µM; 310,000 compounds, 0.54% hits; AID 743445, 2014
GSIS activator: GLuc luminescence reporter in INS-1E cells, primary screen for activators of glucose-dependent secretion of insulin. INS-1E GLuc reporter insulin secretion, 2-3 h. activation, % at 16.6 µM. 370,000 compounds, 0.61% hits. AID 743287, 2014;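 active = lowest replicate activation of at least 40%, so every replicate reaches that level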
miR122 inh: miR-122 Renilla sensor signal increase in Huh7, primary screen, miR-122 inhibitor project, cell-based, single point, plate reader; Huh7 miR-122 Renilla luciferase sensor, 48 h; neutral wells = 0, positive control = 100; 340,000 compounds, 0.3% hits; activation (reporter increase), % at 12.5 µM; AID 602342, 2012;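 active = mean replicate activation score at least 90 and every replicate individually at or above 90; inconclusive = only one of the two criteria met; inactive = neither criterion met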;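 note: higher luciferase means less miR-122 activity so hits act as miR-122 inhibitors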
MITF act: activators of MITF-driven TRPM1 promoter reporter, primary screen, cell-based, SK-MEL-5, luciferase, single point. SK-MEL-5 TRPM1-promoter luciferase, 24 h; % of positive control, neutral wells = 0. activation, % at 12.5 µM. 300,000 compounds, 0.75% hits;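 active = mean activation of at least 80% with every replicate also reaching 80%; inconclusive = mean reaches 80% but some replicate falls short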
Wnt act: Wnt/beta-catenin pathway activators, primary screen, cell-based, plate reader, single point. Wnt/beta-catenin reporter cell assay, activator. activation, % at 9.35 µM. AID 743398, 2014. 300,000 compounds, 1.2% hits; in the data active = activation above about 30%, passing the limit was not always enough; inconclusive = no clear call, values can overlap the other calls
AlphaScreen art: AlphaScreen signal interference with preloaded methylated product, dose response, artefact control for NSD2 inhibitor project, biochemical, cherry-picked samples. AC35, µM (titrated, usually from 10 µM). AlphaScreen artifact counterscreen, preloaded methylated H4 peptide. shares compounds with NSD2 HMT inh. 1,500 compounds, 9.4% hits; call rule not given here
Numbers stand for hits; i = inactive; ? = inconclusive; nt = not tested or not shown. Compounds with a hit are over-represented: about 2.4% of the library has one in this group of screens. Cut-off read from the data, not from the text of the source, unless noted: active = inhibition above about 50%; inactive = the rest.

SMILES | Dyrk1A ADPGlo | NSD2 HMT inh | GSIS activator | miR122 inh | MITF act | Wnt act | AlphaScreen art
O=C(Nc1ccccc1C(=O)O)c1cncc(Br)c1 | i | 68.3 | nt | i | nt | i | i
CCOC(=O)CCNC(=O)N1CCCC(C(=O)c2cccc(Cl)c2)C1 (centres undefined) | i | i | i | i | i | nt | nt
COc1ccc(NC(=O)Cn2cnc3ccccc3c2=O)cc1OC | i | i | i | nt | nt | i | nt
COc1ccc(C)cc1Cn1nnc2ccccc21 | i | nt | i | i | i | i | nt
CN(C)S(=O)(=O)c1ccc(Cl)c(C(=O)OCC(=O)c2ccco2)c1 | i | 55 | i | i | i | i | i
O=C(Nc1ccc(Br)cc1)c1ccc(-n2cnnn2)cc1 | i | 105 | nt | nt | i | i | i
Cc1ccc(CSc2nnc(Nc3ccc(C)cc3)s2)cc1 | i | 126.6 | i | i | nt | nt | i
CS(=O)(=O)Nc1ccc2c(c1)[C@@H]1C[C@@H](CC(=O)N3CCOCC3)O[C@@H](CO)[C@@H]1O2 | nt | nt | i | i | nt | nt | nt
C[C@@H]1CN([C@H](C)CO)C(=O)c2cc(-c3ccc(C(=O)N(C)C)cc3)cnc2O[C@@H]1CN(C)C | nt | nt | i | i | nt | nt | nt
O=C(C[C@@H]1CC[C@H](NC(=O)c2ccncc2)[C@@H](CO)O1)NCC1CC1 | nt | nt | i | nt | nt | nt | nt
COc1ccc(S(=O)(=O)N(C)C[C@@H]2Oc3ccc(NC(=O)Nc4ccc(F)cc4)cc3C(=O)N([C@H](C)CO)C[C@H]2C)cc1 | nt | nt | i | i | nt | nt | nt
COCCN1CC(=O)N2C(c3cccc(C)c3)c3[nH]c4ccccc4c3C[C@H]2C1=O (some centres undefined) | i | 52 | i | nt | i | i | i
C=CCN1C(=O)c2n[nH]c(COC)c2C1c1ccc2c(c1)OCO2 (centres undefined) | nt | i | i | nt | nt | i | nt
Cc1cc2ccccn2c1C(=O)c1ccc([N+](=O)[O-])o1 | i | 61 | i | i | i | i | i
CCn1cnc2cc(NCc3ccncc3)ccc21 | i | i | nt | i | i | i | nt
O=C(O)c1ccc(NS(=O)(=O)c2ccc3c(c2)C2C=CCC2C(c2ccccc2F)N3)cc1 (centres undefined) | i | 159 | i | i | i | i | i
COc1ccc(/C=C2\N=C(c3ccc(C)cc3)OC2=O)cc1 | i | i | i | i | i | i | nt
Cc1ccc(Nc2nc(-c3ccc(O)c(O)c3)cs2)nc1 | nt | 87.6 | i | nt | nt | i | i
Cc1[nH]n(-c2ccccc2)c(=O)c1C(C[N+](=O)[O-])c1ccc(Cl)cc1 (centres undefined) | i | 100 | i | i | i | i | i
O=[N+]([O-])c1ccc(-[n+]2nc(-c3ccccc3)nn2-c2ccccc2)cc1 | i | 81.0 | i | nt | nt | i | 0.914µM
CCc1ccc(NC(=O)c2cc(-c3ccc4c(c3)OCO4)on2)cc1 | i | 87 | i | nt | i | i | i
Cc1cnc2ncc3sccc3c2c1 | i | i | i | i | i | i | nt
O=C(N[C@H]1C=C[C@H](CC(=O)N2CCOCC2)O[C@H]1CO)c1ccc2c(c1)OCO2 | nt | nt | i | nt | nt | nt | nt
COc1ccc(S(=O)(=O)N2CCCCC2)cc1NC(=O)Cc1ccsc1 | i | 51.0 | i | i | i | i | i
